Experimental data published in the supplement of paper PMC11732987, “Enantioselective OTUD7B fragment discovery through chemoproteomics screening and high-throughput optimisation” (Communications Chemistry, 2025).

How the values were obtained:
Experiment in all cases: log2 ratio of Biotin-Ahx-Ub-VS probe labelling (fragment/DMSO); higher = less target engagement (more negative = stronger competition), active = hit call of the paper (q ≤ 0.05, log2 ratio ≤ -1)
Details in all cases: compound concentration: 200 uM; treatment time: 3 h
USP19 = target: T1, USP19 (UniProt O94966)
T1 sequence (whole entry): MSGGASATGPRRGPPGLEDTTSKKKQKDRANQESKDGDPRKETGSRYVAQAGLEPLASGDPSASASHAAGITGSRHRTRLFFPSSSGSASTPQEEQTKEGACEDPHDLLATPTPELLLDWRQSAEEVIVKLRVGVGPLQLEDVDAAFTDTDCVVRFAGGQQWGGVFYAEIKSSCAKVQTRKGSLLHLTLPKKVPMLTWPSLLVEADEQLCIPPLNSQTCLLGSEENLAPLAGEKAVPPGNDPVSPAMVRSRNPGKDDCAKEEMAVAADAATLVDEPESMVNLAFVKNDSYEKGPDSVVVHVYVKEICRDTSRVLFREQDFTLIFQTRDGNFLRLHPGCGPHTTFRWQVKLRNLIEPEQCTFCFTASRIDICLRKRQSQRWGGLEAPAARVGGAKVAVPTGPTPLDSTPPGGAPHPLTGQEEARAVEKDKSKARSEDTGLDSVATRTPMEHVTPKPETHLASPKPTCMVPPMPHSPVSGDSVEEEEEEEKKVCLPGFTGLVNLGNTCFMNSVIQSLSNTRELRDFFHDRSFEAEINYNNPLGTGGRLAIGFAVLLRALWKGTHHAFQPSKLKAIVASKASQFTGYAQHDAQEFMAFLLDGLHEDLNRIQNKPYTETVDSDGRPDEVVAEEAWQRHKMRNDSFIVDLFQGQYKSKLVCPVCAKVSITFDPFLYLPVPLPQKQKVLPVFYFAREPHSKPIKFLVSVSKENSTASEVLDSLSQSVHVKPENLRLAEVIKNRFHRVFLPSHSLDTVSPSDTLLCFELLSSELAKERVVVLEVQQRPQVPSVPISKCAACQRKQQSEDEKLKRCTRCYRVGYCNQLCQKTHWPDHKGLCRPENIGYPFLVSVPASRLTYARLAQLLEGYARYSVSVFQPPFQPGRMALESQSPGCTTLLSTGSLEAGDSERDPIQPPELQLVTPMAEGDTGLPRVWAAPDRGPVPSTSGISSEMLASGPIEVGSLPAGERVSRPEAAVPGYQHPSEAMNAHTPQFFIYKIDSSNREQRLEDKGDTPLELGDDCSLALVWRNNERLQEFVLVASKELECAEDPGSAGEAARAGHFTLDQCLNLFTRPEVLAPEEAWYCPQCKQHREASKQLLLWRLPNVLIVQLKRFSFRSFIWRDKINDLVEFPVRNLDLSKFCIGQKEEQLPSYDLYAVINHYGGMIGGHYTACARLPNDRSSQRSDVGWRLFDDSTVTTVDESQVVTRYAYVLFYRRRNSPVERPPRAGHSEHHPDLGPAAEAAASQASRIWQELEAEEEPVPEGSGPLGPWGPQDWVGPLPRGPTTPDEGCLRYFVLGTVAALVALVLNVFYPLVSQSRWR
Procedure, shortened: (§1)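 Labelled DUBs from HEK293T lysate were NeutrAvidin-enriched, digested with LysC and trypsin, and run by diaPASEF LC-MS/MS. Before that, each 495 µg sample in Tris/CHAPS/IGEPAL buffer with protease inhibitors was treated in triplicate with fragment at 200 µM or vehicle for 3 h, then with Biotin-Ahx-Ub-VS at 0.5 µM final for 1 h. Values are average log2 ratios of fragment over vehicle by unpaired t-test, based on global-median-normalised Spectronaut label-free quantities from proteins with ≥2 unique peptides.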

USP24 = USP24 (UniProt Q9UPU5)
USP24, sequence (Q9UPU5 whole entry): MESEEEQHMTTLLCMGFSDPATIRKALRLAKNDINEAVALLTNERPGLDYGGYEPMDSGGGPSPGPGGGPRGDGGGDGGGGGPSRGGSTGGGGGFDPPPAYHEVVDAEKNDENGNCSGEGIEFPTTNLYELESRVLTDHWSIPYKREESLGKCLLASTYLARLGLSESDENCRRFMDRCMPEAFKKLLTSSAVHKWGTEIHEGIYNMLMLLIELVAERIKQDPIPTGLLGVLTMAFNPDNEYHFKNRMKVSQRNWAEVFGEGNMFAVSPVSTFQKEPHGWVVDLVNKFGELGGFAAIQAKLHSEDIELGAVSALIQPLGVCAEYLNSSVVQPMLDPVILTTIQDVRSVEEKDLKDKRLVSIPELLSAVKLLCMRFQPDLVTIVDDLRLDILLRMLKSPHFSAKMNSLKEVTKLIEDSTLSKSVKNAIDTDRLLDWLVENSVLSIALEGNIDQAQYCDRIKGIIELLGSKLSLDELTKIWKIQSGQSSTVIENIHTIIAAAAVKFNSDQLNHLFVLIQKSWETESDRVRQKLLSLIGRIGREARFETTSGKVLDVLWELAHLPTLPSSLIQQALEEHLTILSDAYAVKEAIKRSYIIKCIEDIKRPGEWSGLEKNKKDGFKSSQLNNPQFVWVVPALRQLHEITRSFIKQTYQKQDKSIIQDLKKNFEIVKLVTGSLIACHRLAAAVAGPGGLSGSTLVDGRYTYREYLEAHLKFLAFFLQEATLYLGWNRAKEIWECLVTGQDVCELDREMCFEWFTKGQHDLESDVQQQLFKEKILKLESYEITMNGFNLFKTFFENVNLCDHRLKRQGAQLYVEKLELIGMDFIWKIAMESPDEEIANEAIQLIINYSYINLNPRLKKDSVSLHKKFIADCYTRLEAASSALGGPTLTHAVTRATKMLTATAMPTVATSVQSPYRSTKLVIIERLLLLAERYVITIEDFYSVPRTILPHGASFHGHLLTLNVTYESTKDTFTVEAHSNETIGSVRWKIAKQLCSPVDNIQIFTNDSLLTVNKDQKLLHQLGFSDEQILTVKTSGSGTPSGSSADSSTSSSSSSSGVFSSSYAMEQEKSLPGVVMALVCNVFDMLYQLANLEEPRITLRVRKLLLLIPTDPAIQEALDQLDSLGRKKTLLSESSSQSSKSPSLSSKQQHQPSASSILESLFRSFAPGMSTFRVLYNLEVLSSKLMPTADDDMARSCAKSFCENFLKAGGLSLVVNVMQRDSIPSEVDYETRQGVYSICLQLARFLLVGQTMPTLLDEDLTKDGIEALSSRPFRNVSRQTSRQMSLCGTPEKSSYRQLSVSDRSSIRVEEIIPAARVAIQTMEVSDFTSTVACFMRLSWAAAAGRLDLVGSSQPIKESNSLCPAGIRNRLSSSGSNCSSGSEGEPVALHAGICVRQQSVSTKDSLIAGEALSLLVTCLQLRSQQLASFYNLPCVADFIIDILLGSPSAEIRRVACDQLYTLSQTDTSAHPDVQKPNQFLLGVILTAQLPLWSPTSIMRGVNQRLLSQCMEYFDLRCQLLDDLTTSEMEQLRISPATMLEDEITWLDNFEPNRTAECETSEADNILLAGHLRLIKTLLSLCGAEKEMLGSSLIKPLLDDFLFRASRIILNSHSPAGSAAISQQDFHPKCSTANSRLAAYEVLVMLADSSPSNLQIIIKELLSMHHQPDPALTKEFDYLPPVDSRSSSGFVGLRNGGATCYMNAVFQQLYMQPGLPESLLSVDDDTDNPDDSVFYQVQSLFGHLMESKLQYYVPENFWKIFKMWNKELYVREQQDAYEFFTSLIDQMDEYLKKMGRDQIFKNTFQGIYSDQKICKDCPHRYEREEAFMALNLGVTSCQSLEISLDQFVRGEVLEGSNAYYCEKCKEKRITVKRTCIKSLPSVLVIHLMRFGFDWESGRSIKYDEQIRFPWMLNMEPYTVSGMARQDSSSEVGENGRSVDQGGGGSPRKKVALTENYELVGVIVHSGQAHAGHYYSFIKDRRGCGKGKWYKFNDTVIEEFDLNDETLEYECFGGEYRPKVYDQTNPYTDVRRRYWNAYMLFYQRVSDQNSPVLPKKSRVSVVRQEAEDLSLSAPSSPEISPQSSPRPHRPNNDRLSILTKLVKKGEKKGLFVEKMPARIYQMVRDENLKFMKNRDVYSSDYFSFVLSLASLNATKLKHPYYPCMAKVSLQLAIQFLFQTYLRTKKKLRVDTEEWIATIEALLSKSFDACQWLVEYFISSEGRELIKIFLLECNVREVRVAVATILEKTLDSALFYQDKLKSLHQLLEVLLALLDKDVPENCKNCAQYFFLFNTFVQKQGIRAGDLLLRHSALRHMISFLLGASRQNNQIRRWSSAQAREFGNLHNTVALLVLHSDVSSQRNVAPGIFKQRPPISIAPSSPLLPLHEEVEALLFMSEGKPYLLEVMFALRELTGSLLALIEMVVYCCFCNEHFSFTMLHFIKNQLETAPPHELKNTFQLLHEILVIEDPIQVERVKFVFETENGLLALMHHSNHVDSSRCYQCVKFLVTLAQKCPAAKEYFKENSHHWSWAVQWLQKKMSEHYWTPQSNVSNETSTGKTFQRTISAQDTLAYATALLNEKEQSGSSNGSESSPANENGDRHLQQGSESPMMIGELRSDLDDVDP
Procedure, shortened: as §1

USP25 = target: T2, USP25 (UniProt Q9UHP3)
T2 sequence (whole entry): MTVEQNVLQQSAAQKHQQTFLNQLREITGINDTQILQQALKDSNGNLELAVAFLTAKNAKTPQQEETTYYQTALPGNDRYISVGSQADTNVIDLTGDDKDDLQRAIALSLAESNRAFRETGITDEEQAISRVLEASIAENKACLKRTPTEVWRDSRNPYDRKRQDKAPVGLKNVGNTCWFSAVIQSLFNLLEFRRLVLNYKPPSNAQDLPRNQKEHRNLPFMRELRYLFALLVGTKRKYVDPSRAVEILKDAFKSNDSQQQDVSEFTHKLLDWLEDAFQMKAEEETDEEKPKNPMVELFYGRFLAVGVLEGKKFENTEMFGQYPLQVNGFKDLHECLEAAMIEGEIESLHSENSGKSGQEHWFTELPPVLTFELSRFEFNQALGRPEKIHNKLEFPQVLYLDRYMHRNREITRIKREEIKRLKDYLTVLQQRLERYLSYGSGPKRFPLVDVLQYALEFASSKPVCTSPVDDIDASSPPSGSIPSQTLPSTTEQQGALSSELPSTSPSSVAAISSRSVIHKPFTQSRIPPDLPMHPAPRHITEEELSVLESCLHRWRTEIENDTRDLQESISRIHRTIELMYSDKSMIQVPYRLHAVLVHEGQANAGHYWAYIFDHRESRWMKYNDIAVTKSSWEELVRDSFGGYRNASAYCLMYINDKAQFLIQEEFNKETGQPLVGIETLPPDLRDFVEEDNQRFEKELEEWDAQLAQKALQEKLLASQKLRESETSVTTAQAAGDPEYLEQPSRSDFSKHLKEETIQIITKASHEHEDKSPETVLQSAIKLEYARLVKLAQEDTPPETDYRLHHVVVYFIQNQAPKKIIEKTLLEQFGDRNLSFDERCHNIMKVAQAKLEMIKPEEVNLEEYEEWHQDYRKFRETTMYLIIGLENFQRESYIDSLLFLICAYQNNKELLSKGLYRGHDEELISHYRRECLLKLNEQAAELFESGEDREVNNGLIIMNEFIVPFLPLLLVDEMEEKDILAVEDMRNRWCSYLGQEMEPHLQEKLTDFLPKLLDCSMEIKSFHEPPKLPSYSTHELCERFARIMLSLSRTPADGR
Procedure, shortened: as §1

USP28 = target: T3, USP28 (UniProt Q96RU2)
T3 sequence (whole entry): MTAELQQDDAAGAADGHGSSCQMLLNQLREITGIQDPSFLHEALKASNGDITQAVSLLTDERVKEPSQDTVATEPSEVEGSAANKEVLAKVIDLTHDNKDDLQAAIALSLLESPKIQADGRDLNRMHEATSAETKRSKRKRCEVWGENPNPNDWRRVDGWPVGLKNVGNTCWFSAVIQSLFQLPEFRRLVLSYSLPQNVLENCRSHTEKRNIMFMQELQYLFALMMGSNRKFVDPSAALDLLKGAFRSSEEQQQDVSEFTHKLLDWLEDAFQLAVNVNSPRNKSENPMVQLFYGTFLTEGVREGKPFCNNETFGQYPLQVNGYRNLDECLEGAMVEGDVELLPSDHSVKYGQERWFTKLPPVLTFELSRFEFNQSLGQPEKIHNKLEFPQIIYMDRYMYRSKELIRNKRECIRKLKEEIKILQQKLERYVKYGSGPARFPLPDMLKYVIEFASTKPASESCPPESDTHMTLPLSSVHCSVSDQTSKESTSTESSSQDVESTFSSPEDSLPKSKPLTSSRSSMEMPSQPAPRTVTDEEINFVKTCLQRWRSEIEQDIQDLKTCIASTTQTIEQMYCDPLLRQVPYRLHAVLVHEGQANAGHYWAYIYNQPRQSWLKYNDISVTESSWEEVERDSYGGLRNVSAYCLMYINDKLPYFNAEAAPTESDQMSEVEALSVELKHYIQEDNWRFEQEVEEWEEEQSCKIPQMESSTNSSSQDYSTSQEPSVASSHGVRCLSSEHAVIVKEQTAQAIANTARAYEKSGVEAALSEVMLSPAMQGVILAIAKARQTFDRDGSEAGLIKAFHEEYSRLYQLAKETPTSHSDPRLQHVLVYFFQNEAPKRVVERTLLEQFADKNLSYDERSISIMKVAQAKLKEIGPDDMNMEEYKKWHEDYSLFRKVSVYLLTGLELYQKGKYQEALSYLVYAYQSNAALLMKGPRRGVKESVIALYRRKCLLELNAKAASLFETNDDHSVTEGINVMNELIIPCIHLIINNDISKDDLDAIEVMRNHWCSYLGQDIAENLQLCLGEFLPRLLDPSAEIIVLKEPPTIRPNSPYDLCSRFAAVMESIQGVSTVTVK
Procedure, shortened: as §1

Measured: log2 ratio of Biotin-Ahx-Ub-VS probe labelling

O=C(CCl)N1CCC(OCc2ccccc2F)CC1
inactive: USP19 -0.0583 | USP24 -0.486 | USP25 -0.163 | USP28 -0.161
